# Screening results (PubChem BioAssay)
# LmPK inh = inhibitors of Leishmania mexicana pyruvate kinase; Q27686; purified LmPK, Kinase-Glo ATP luminescence, 1 h; Potency, µM (series often up to 57.5 µM), for inactives: at the highest dose activity change, negative = inhibition, actives largely listed as inhibitors; 290,000 tested, 0.37% active
# Target sequence (Q27686 whole entry, looked up): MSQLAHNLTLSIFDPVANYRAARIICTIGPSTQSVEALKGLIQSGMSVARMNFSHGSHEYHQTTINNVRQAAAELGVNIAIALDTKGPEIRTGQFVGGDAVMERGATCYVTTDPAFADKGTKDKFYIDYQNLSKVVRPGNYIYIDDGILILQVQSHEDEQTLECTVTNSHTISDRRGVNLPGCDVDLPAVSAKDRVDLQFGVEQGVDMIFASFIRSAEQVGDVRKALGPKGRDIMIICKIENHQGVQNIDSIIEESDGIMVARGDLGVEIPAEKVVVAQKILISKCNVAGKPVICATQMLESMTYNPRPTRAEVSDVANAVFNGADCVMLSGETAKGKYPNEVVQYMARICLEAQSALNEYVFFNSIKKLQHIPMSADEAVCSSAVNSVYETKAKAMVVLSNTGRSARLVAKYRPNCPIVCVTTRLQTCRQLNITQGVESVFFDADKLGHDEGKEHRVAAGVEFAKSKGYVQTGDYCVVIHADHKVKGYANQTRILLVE
#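 Purified LmPK (0.1 nM) converted ADP (0.1 mM) to ATP with PEP (0.5 mM) in imidazole buffer pH 7.2 with KCl and MgCl2, 1 h at room temperature. ATP was read by Kinase-Glo luminescence; data normalized to uninhibited and no-enzyme controls.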
# RE007 growth inh = less growth of the S. pombe RE007 Vpr strain; S. pombe RE007 Vpr strain, BacTiter-Glo ATP luminescence, 24 h; AID 651644; Potency, µM (titrated, usually from 92.2 µM), for inactives: top-dose activity change, negative = less growth, most hits filed as inhibitors; 360,000 tested, 0.21% active; active = well fitted falling curve with a large enough effect; inconclusive = small, poorly fitted or top-dose-only effect; inactive = no such curve, though single readings can be large or run the other way; also: nearly all actives have a fitted effect of over 50% in size
#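 Fission yeast strain RE007, carrying one chromosomally integrated HIV-1 vpr copy, was seeded at OD 0.01 in PMG+AL medium with 23 nL pinned compound. After 24 h at 30 °C and 99% humidity, viability was read by BacTiter-Glo luminescence.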
# AMA1-RON2 inh = inhibitors of Plasmodium falciparum AMA1-RON2 interaction | AID 720542 | 360,000 tested, 0.2% active | Potency, µM (highest dose often 58.2 µM), for inactives: at the highest dose activity change, negative = inhibition, hits mostly inhibitors | AlphaScreen AMA1-biotinylated RON2 peptide binding;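 also: 0% = vehicle wells and -100% = peptide control; nearly all actives have a fitted effect of over 45% in size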
#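 AMA1 (3D7) with his tag at 25 nM final met compounds first, then biotinylated RON2 peptide at 25 nM; detection used donor plus acceptor beads, 10 µg/mL apiece, read by AlphaScreen after 30 min at room temperature.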
# Tb PYK inh = blocks Trypanosoma brucei pyruvate kinase; 410,000 tested, 0.12% active; Q57TT1; Potency, µM (top dose mostly 76.8 µM), inactives show top-dose activity, negative = inhibition, usual class: inhibitors; TbPYK enzyme, Kinase-Glo Plus ATP luminescence, 45 min; also: nearly all actives have a fitted effect of over 50% in size
#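 Glycolytic pyruvate kinase of T. brucei was incubated with substrate, test compound and 130 uM ADP for 45 minutes at room temperature. Luminescent Kinase-Glo Plus signal was measured after 10 minutes.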
# Vaccinia Venus = inhibitors of vaccinia virus (Venus reporter). Vaccinia virus Venus reporter expression, fluorescence. Potency, µM (highest dose often 36.5 µM), for inactives: at the highest dose activity change, negative = inhibition, usual class: inhibitors. AID 720580. 330,000 tested, 0.46% active; calls by dose curve; tested in A549 cells; also: nearly all actives have a fitted effect of over 30% in size
# Vaccinia mCherry = inhibitors of vaccinia virus infection (mCherry reporter signal). Vaccinia virus mCherry reporter infection, fluorescence. Potency, µM (top dose mostly 36.5 µM), for the others: at the highest dose activity change, negative = inhibition, most hits filed as inhibitors. 310,000 tested, 0.63% active. AID 720579; calls by dose curve; tested in A549 cells; also: nearly all actives have a fitted effect of over 35% in size
# * hit, by the source's call; i = inactive; u = inconclusive; x = no result given; [ ] = remark or other dose. A selection: hits, their analogues and other compounds. The true share with any hit is near 1.3%. Unless noted, calls follow the shape of the dose curve; as a rule, active = well fitted curve in the direction sought with a large enough effect; inconclusive = small, poorly fitted or top-dose-only effect, or another doubt; inactive = no such curve, though single readings can be large; an effect the other way counts as inactive or inconclusive. Unless noted, % is scaled to controls: 0 for no effect and ±100 for the full control effect; potency is read from the fitted curve at half-maximal effect.
SMILES,LmPK inh,RE007 growth inh,AMA1-RON2 inh,Tb PYK inh,Vaccinia Venus,Vaccinia mCherry
CCCCn1c(-c2csc(CCC)c2)n[nH]c1=S,22µM*,6%,111%,u,0%,-2%
Cc1nnc(C)n1/N=C/c1c(O)ccc2ccccc12,-2%,-4%,95%,-5%,x,x
CC(=O)c1ccc(F)c(-c2cc(C)cc3c2OC(CNC(=O)C2CCCCN2C)C3)c1 (centres undefined),x,x,x,x,-7%,-21%
Cc1ccc(/C=C/C(=O)c2c(C)cc(C)[nH]c2=O)cc1,-3%,4%,4%,-4%,x,x
COC(=O)[C@H](Cc1ccccc1)N(Cc1ccc(C)cc1)S(C)(=O)=O,x,x,x,x,-28%,-13%
COc1ccc(-n2ncc(Cl)c(Cl)c2=O)cc1,-3%,-10%,-2%,5%,-22%,-21%
COCC(=O)Nc1cc(C(=O)NC2Cc3ccccc3C2)cc2nc(-c3cccnc3)n(C)c12,x,x,x,x,7%,-13%
CCc1ccccc1N1CSC2=C(C#N)C(c3cc(OC)c(OC)cc3OC)CC(=O)N2C1 (centres undefined),-6%,-6%,-21%,10µM*,x,x
CC(=O)/C(=N/Nc1ccccc1[N+](=O)[O-])N1CCCc2ccccc21,-2%,-19%,8.9µM*,-2%,-18%,-12%
CC(Oc1ccc(Br)cc1)C(=O)Nc1nc(-c2ccccn2)cs1 (centres undefined),-11%,u,29%,-17%,u,13µM*
COc1ccc(N2C(=O)CC(N3CCC(O)(c4ccc(Br)cc4)CC3)C2=O)cc1 (centres undefined),-1%,32µM*,13%,2%,7%,x
Nc1ncnc2c1ncn2C1C=C(CO)C(O)C1O (centres undefined),x,7%,14%,-3%,u,1.1µM*
COc1cccc(C2CC(=O)N3CN(c4ccccc4F)CSC3=C2C#N)c1 (centres undefined),10%,-18%,5%,3.5µM*,7%,6%
C=CCC[C@H](Cc1ccc(F)cc1)C(=O)OC[C@@H](Cc1c[nH]c2ccccc12)NC(=O)[C@H](CC=C)CC(=O)N(CCO)Cc1ccccc1,x,-6%,-16%,3%,10µM*,u
CCCOc1ccc(N2C(=O)CC(N3CCC(O)(c4cccc(C(F)(F)F)c4)CC3)C2=O)cc1 (centres undefined),1%,32µM*,0%,-6%,-20%,x
CC(C)(C)OC(=O)CN(Cc1ccc(Cl)cc1)Cc1ccc([N+](=O)[O-])s1,x,x,x,1%,x,x
CN(CC(=O)NC(=O)NCc1ccccc1)Cc1cccc(Cl)c1Cl,1%,1%,-7%,-10%,u,14µM*
COc1ccccc1N1CSC2=C(C#N)C(c3ccc(SC)cc3)CC(=O)N2C1 (centres undefined),-21%,-5%,0%,18µM*,-5%,15%
O=C(Nc1nc(-c2ccc(Cl)cc2)cs1)C1CCCO1 (centres undefined),-1%,22µM*,2%,3%,-18%,-21%
O=C(N[C@@H]1c2ccccc2C2(CCN(C(=O)c3cc4ccccc4oc3=O)CC2)[C@H]1O)c1cccnc1,x,x,x,x,-8%,-1%
Cc1ccc(OCC(O)Cn2c3ccccc3c3ccccc32)cc1 (centres undefined),4%,u,16%,-4%,u,-21%
COc1ccc(-c2cccc3c2OC(CNC(=O)c2ccc4c(c2)OCO4)C3)nn1 (centres undefined),x,x,x,x,4%,-5%
COc1ccc(CN2CCOc3ccc(CN4CCC(O)CC4)cc3C2)c(OC)c1OC,x,x,x,x,0%,i
CNC[C@H](CC1CCCCC1)NC[C@H](Cc1ccccc1)NCCC12CC3CC(CC(C3)C1)C2,-4%,73%,47%,4%,10µM*,u
Cc1ccc(NS(=O)(=O)c2ccc(Cl)c(C(=O)Nc3ccccc3-c3nc4ccccc4[nH]3)c2)cc1C,1%,5%,-11%[2.32 µM],-3%,10µM*,u
SMILES,LmPK inh,RE007 growth inh,AMA1-RON2 inh,Tb PYK inh,Vaccinia Venus,Vaccinia mCherry
Cc1ccc(S(=O)(=O)N2CCC(C(=O)NCC(C)(C)N3CCOCC3)CC2)c(C)c1,x,-2%,11%,-5%,x,x
O=C(/C=C/c1cccs1)N1CCc2ccccc21,14µM*,x,-1%,u,-17%,-2%
CCCC(=O)NC(c1ccc(C(C)C)cc1)c1ccc2cccnc2c1O (centres undefined),-10%,-30%,95%,-8%,-29%,u
O=c1oc2c3c4c(cc2s1)CCCN4CCC3,16%,u,14µM*,u,x,x
c1ccc(OCCN2CCOCC2)cc1,-9%,1%,14µM*,-10%,x,x
Nc1ccc(C(=O)OCCCc2nc3cc4ccccc4cc3[nH]2)cc1,-6%,-10%,-7%,-1%,x,x
CCOC(=O)C1CCN(c2ccc(-c3cccs3)nn2)CC1,14µM*,u,1%,u,-4%,-24%
O=[N+]([O-])c1cc(Cl)c(O)c2ncccc12,-14%,u,-84%,-13%,u,u
CCCCCC1CCNCC1,x,x,x,x,-12%,i
COc1ccccc1/C=C/C(=O)c1ccccc1,u,x,1%,-2%,-10%,i
COc1cc(=O)n2c(c1C(=O)NC(C)c1ccco1)CCN(C(=O)c1[nH]c(C)cc1C)CC2 (centres undefined),x,x,x,x,-17%,i
N#C/C(=C/c1ccc(N2CCOCC2)o1)c1ccc(Br)cc1,2%,-5%,-22%,25µM*,32%,x
CC(=O)Nc1ccc(S(=O)(=O)O)c2cc(S(=O)(=O)O)c(N=Nc3ccc(N=Nc4ccc(S(=O)(=O)O)cc4)c4ccc(S(=O)(=O)O)cc34)c(O)c12,x,x,x,x,-19%,-19%
N#C/C(=C\c1ccc(N2CCOCC2)o1)c1ccccc1,2%,u,-11%,-28%,-5%,i
CC12CCC(C(=O)N(CSC(=S)N/N=C\c3ccccc3O)C1=O)C2(C)C (centres undefined),-11%,19%,20µM*,2%,-18%,x
N#Cc1ccc(Nc2nc(-c3ccc(O)cc3O)cs2)cc1C(F)(F)F,x,-17%,-3%,-5%,11µM*,u
